# From PubChem BioAssay
# Calls of active or inactive are those of the source.
# How the values were obtained:
# Albumin (Bos taurus) = Albumin (Bos taurus) (UniProt P02769); experiment: bovine serum albumin binders on microarray, profiling panel, artefact control for SMM control protein annotation, biochemical, small-molecule microarray, Alexa647 label, 635/667 nm fluorescence (AID 1118); details: BSA-A647 binding, fluorescence 635 nm, higher = more signal;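 also: score merges 667 nm emission intensity and signal-to-noise per printed compound spot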
# Albumin (Bos taurus), sequence (P02769 whole entry, looked up): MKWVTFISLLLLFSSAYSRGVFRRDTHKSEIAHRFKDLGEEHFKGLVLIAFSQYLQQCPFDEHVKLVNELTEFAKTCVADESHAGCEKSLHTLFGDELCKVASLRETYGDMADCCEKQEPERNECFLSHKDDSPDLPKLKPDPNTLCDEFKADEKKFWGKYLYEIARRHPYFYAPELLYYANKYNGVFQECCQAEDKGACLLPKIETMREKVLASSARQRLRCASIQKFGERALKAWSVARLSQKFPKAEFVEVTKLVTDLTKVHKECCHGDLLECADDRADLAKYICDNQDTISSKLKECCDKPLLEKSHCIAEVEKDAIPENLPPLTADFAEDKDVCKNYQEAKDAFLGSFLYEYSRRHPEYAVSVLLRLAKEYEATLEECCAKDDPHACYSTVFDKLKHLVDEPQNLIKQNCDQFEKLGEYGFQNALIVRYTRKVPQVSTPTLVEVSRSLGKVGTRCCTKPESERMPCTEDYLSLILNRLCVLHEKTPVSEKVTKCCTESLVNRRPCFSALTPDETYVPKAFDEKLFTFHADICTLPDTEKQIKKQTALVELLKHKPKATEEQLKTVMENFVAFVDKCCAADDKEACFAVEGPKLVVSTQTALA
# [1] = small-molecule microarray binders of probe aXIP, primary screen, biochemical, NeuroSMM set, 635/667 nm fluorescence (AID 1119); details: higher = more signal, called active from +8 up or from −8 down;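 also: probe is the protein aXip251-270 applied at 1 µg/mL to compound-printed slides; binding of probe to printed compounds measured as 667 nm fluorescence plus signal to noise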
# [2] = small-molecule binders of probe aNOTCH3, primary screen, biochemical, small-molecule microarray, 635/667 nm fluorescence (AID 1120); details: higher = more signal;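 also: probe is a biotin-tagged antibody raised against NOTCH3 rather than NOTCH3 protein; score merges spot fluorescence near 667 nm with spot signal to noise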
# [3] = small-molecule binders of probe aNOTCH2, primary screen, biochemical, small-molecule microarray, 635/667 nm fluorescence (AID 1121); details: higher = more signal;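 also: score merges feature fluorescence read at 667 nm with its signal to noise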
# [4] = target: Carbonic anhydrase 2 (Homo sapiens) (UniProt P00918); experiment: CAII small-molecule binders, profiling panel, biochemical, small-molecule microarray, Alexa647-labelled CAII (AID 1122); details: CAII-A647 binding fluorescence, higher = more signal
# [5] = COS7 lysate on small-molecule microarray, probe aHis, 635 nm (AID 1123); details: COS7 cell lysate, fluorescence, higher = more signal;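 also: z-score combines 667nm fluorescence intensity with signal-to-noise per printed compound spot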
# [6] = compound binding in COS7 lysate, probe aLAP1, primary screen, cell lysate, small-molecule microarray (AID 1124); details: probe aLAP1, fluorescence, higher = more signal;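 also: lysate comes from COS7 cells expressing LAP1 and is applied at 0.3 µg/mL; score merges spot fluorescence near 667 nm with signal-to-noise over triplicate slides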
# Sam68 (KHDRBS1) = experiment: Sam68 small-molecule binders, primary screen, biochemical, small-molecule microarray, 635 nm fluorescence (AID 1125); details: small-molecule microarray binding, higher = more signal;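 also: score merges 667 nm channel intensity with signal to noise over triplicate slides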
# [7] = tested on: Chordin-like protein 2 (CHRDL2); experiment: CHRDL2 small-molecule binders, primary screen, biochemical, small-molecule microarray, 635 nm fluorescence (AID 1126); details: small-molecule microarray binding, fluorescence 635 nm; higher = more signal;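 also: printed compound slides probed with Chrdl2 protein at 4 µg/mL for 1 h at 4 C; score merges 667 nm emission intensity with signal to noise over three replicate slides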
# [8] = target: Concanavalin-A (Canavalia ensiformis) (UniProt P02866); experiment: ConA small-molecule binders, primary screen, artefact control for SMM control protein annotation, biochemical, small-molecule microarray, Alexa647 label, 635 nm (AID 1127); details: ConA-A647 binding fluorescence, higher = more signal;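 also: z combines 667 nm emission intensity with signal-to-noise across three replicate slides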
# Concanavalin-A (Canavalia ensiformis), sequence (P02866 whole entry, looked up): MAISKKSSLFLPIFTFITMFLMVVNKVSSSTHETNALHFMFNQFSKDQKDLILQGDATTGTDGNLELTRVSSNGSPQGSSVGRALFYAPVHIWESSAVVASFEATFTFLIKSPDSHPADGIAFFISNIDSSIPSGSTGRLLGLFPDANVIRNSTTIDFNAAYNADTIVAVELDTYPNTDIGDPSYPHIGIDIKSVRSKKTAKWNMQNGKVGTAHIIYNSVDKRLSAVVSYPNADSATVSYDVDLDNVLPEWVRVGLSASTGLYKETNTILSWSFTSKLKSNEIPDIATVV
Structure (SMILES),composite z-score (Albumin (Bos taurus)),composite Z-score [1],composite z-score [2],composite z-score [3],composite z-score [4],composite z-score [5],composite z-score [6],composite z-score (Sam68 (KHDRBS1)),composite z-score [7],composite z-score [8]
C=C(CCCC)/C(=C/C[C@H](OC(C)=O)c1ccc(OCCO)cc1)c1cnc2ccccc2c1,0.466,0.0474 (inactive),0.116,-0.108,0.471,1.2,0.117,1.31,1.05,0.817
COCCOC(=O)N1C(=O)[C@@]2(c3ccccc31)[C@H](c1ccc(OCCO)cc1)N1[C@H](c3ccccc3)[C@H](c3ccccc3)OC(=O)[C@H]1[C@@H]2C(=O)N1CCc2cc(OC)c(OC)cc2C1,0.642,0.158 (inactive),0.273,-0.0021,0.641,2.4,1.43,1.28,0.584,1.16
CC(C)NC(=O)[C@@]1(Cc2ccccc2I)c2ccccc2C(=O)N(Cc2ccccc2Cl)[C@H]1c1ccc(CO)cc1,0.0517,0.786 (inactive),-0.0573,-0.0741,0.506,1.73,-0.0064,1.29,0.432,1.1
COc1ccc([Si](C)(C)[C@H]2[C@H](CCn3cc([C@H](O)c4ccccc4)nn3)O[C@@]3(C(=O)N(C)c4ccccc43)[C@@H]2C)cc1,0.179,0.235 (inactive),-0.0057,-0.0485,0.509,0.476,-0.116,0.106,-0.544,-0.454
[N-]=[N+]=Nc1ccccc1C[C@]1(C(=O)NCc2ccccc2)N=C(c2ccc(OCCCO)cc2)O[C@H]1c1ccccc1N=[N+]=[N-],0.896,0.411 (inactive),0.555,-0.0211,0.676,2.63,0.458,1.06,-0.124,1.13
COC(=O)[C@@]1(Cc2ccc(OC)cc2)[C@H]2c3cc(C(=O)N(C)C)n(Cc4ccc(C(F)(F)F)nc4)c3C[C@H]2CN1C(=O)c1ccccc1,0.92,3.72 (inactive),0.17,0.183,0.752,2.11,0.017,-0.354,0.181,-0.0962
C=CCNC(=O)[C@@H]1[C@H]2C(=O)O[C@H](c3ccccc3)[C@H](c3ccccc3)N2[C@H](c2ccc(OCCO)cc2)[C@@]12C(=O)N(C(=O)OCCOC)c1ccc(C#CCNC(N)=O)cc12,-0.178,0.0253 (inactive),0.163,-0.0632,0.513,1.02,0.662,1.3,0.305,1.1
COC(=O)C(CC#Cc1ccc2c(c1)[C@]1(C(=O)N2)[C@H](c2ccc(O)cc2)N2[C@H](c3ccccc3)[C@H](c3ccccc3)OC(=O)[C@H]2[C@@H]1C(=O)N1CCN(c2ncccn2)CC1)C(=O)OC,0.518,0.471 (inactive),0.166,0.0669,0.476,2.47,0.415,1.28,0.0801,1.11
COCCOC(=O)N1C(=O)[C@@]2(c3cc(C#Cc4ccc(OC)cc4)ccc31)[C@H](c1ccc(O)cc1)N1[C@H](c3ccccc3)[C@H](c3ccccc3)OC(=O)[C@H]1[C@@H]2C(=O)Nc1nc2ccccc2s1,0.576,0.303 (inactive),-0.0299,-0.124,0.537,1.54,-0.0159,1.3,0.0727,1.16
COc1cc(CO)cc(I)c1O[C@H]1C=C(C(=O)NCCO)C[C@@H](NC[C@@H]2CCCO2)[C@@H]1O,0.0917,-0.791 (inactive),0.105,-0.14,-0.0877,-0.0856,0.696,1.16,0.0292,0.0446
C=CC[C@@]1(C(=O)N2CCCCC2)N=C(c2ccc(OCCCO)cc2)O[C@@H]1c1ccccc1CN=[N+]=[N-],0.866,-0.166 (inactive),0.244,-0.0505,0.671,3.13,1.06,1.29,-0.602,1.04
O=C(O)[C@H]1C[C@H]2C(=O)N3CCC[C@H]3C(=O)N2[C@H]1c1ccc(O)cc1,-2.04,0.0047 (inactive),-0.368,-0.176,0.545,0.193,0.107,-0.132,-1.49,0.298
COc1ccc([Si](C)(C)[C@@H]2[C@@H](CCn3cc(CCO)nn3)O[C@]3(C(=O)N(Cc4cccc(N5C(=O)c6cccc7cccc5c67)c4)c4ccccc43)[C@H]2C)cc1,0.695,0.478 (inactive),0.0351,-0.14,0.224,1.01,0.222,1.29,-0.0468,0.833
COc1ccc([Si](C)(C)[C@@H]2[C@@H](CCO)O[C@]3(C(=O)N(Cc4cccc(N5CCOC5=O)c4)c4ccccc43)[C@H]2C)cc1,0.757,-0.295 (inactive),0.326,-0.0907,0.219,0.531,-0.231,1.15,-0.0408,1.12
CC(=O)NCCCC[C@@H]1NC(=O)[C@H]2C[C@@H](C(=O)O)[C@@H](c3ccc(O)cc3)N2C1=O,-0.0314,0.297 (inactive),0.22,-0.0798,0.411,1.14,0.177,1.29,1.36,1.1
COCCCNC(=O)[C@@]1(Sc2ccc(C)cc2)CC(=O)N(Cc2ccccc2Cl)[C@@H]1c1ccc(CO)cc1,0.71,-0.301 (inactive),0.132,-0.14,0.718,1.35,0.203,1.1,0.649,0.629
C=C(C)[C@@H]1CC=C(C(O)C2C=CC3C(=O)NC(=O)C3N2Nc2ccc(Cl)cc2Cl)CC1 (stereo not given in full),1,0.114 (inactive),0.0221,0.0032,0.708,2,0.708,1.31,0.41,1.11
CC(C)(C)OC(=O)CC[C@@]1(C(=O)N2CCCCC2)N=C(c2ccc(OCCCO)cc2)O[C@@H]1c1ccccc1,0.962,-0.317 (inactive),0.372,-0.0659,0.781,2.59,0.796,1.29,-0.409,0.719
CC(C)N1CC=CC23O[C@@H]4C=CCOC(=O)[C@@H]4[C@H]2C(=O)N(CCCCCO)[C@@H]3C1=O (stereo not given in full),1.02,-0.194 (inactive),-0.12,-0.153,0.733,1.64,0.915,-0.135,-0.574,0.823
O=C1C2C=CC(C(O)c3ccc(F)cc3)N(Nc3ccc([N+](=O)[O-])cc3)C2C(=O)N1c1ccccc1 (stereo not given),0.877,0.227 (inactive),0.0749,-0.0852,0.795,2.76,0.569,1.31,0.0095,1.15
O=C(CS)NCCCCCNC(=O)[C@@H]1C[C@@H]2C(=O)NCC(=O)N2[C@@H]1c1cccc(OCCO)c1,0.57,0.498 (inactive),-0.162,-0.125,0.179,1.61,0.783,0.459,0.656,0.324
CCCCC(O)C1C=CC2C(=O)N(C)C(=O)C2N1N1CCCCC1 (stereo not given),0.843,0.257 (inactive),0.291,0.0675,0.821,2.45,0.536,0.952,0.372,0.0635
O=C1NC(=O)C2C1C=CC(C(O)C1CC=CCC1)N2Nc1ccccn1 (stereo not given),-0.459,0.945 (inactive),0.137,-0.0272,0.79,0.793,0.643,0.231,1.05,0.497
CN(C)CCCCNC(=O)[C@@H]1C[C@@H]2C(=O)N[C@@H](CCCCN)C(=O)N2[C@@H]1c1ccc(O)cc1,-0.153,0.237 (inactive),-0.0613,-0.0241,-0.0397,1.7,0.0496,0.239,0.965,1.19
C[N+](C)(C)CCCC[C@@H]1NC(=O)[C@H]2C[C@@H](C(=O)NCCCCCCNC(=O)CS)[C@@H](c3ccc(O)cc3)N2C1=O,0.329,-0.921 (inactive),-0.437,-0.0764,0.501,0.483,1.49,-0.611,0.0077,-2.35
O=C1C2C=CC(C(O)c3cc(C(F)(F)F)cc(C(F)(F)F)c3)N(Nc3ccccc3)C2C(=O)N1c1ccccc1 (stereo not given),-0.0814,0.837 (inactive),0.0435,-0.101,0.723,2.51,-0.233,1.04,-0.357,-0.236
